Z-score and composite z-score data for 9 molecules are collected here from PubChem BioAssay.

Active and inactive are the calls of the source. Unless noted, the rule behind the calls is not given here.

Assay [1] can be described thus: compound effects on lung adenocarcinoma cell viability – A549, calcein-AM fluorescence, 48 h, basal, profiling panel (AID 1162). Note: test concentration not given here. As to conditions: higher = more signal.
The nature of assay [2]: compound effects on differentiated 3T3-L1 adipocyte viability – cell-based, 3T3-L1 adipocytes, calcein-AM fluorescence, 48 h, basal, profiling panel (AID 1163). Note: test concentration not given here. The following applies: 3T3-L1 adipocytes viability, higher = more signal.
The nature of assay [3]: compound effects on hepatocellular carcinoma cell viability – HepG2, calcein-AM fluorescence, 48 h, basal, profiling panel (AID 1164). Note: test concentration not given here. The following applies: higher = more signal.
Assay [4] in a line: compound effects on multiple myeloma cell viability – MM1S, calcein-AM fluorescence, 48 h, basal, profiling panel (AID 1165).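 Note: viability of MM1S multiple myeloma cells under basal unstimulated conditions; test concentration not given here.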 The following applies: higher = more signal.
Assay [5] can be described thus: calcein-AM signal in unstimulated myeloma cells – cell-based, calcein-AM fluorescence, 48 h, PK04 Diversity Set, profiling panel (AID 1166).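 Note: cells grown under basal conditions without added stimulus; test concentration not given here.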 As to conditions: RPMI8226 myeloma viability, higher = more signal.
The nature of assay [6]: JC-1 mitochondrial signal, unstimulated HepG2 cells – cell-based, JC-1 fluorescence, 24 h, 100 nL compound, profiling panel (AID 1167). Note: test concentration not given here. The following applies: HepG2 mitochondrial potential, higher = more signal.
A short description of assay [7]: JC-1 mitochondrial signal, unstimulated adipocytes – cell-based, JC-1 fluorescence, 3T3-L1 adipocytes, 24 h, 100 nL compound, profiling panel (AID 1168). Note: test concentration not given here. The following applies: JC-1 mitochondrial fluorescence, higher = more signal, called active from +8 up or from −8 down.
Assay [8] can be described thus: JC-1 mitochondrial signal, unstimulated myeloma cells – cell-based, JC-1 fluorescence, RPMI8226, 24 h, 100 nL compound, profiling panel (AID 1169). Note: test concentration not given here. As to conditions: JC-1 mitochondrial potential fluorescence, higher = more signal.
Assay [9] in a line: JC-1 mitochondrial signal, unstimulated MM1S myeloma – cell-based, JC-1 fluorescence, 24 h, 100 nL compound, profiling panel (AID 1170). Note: test concentration not given here. The following applies: MM1S mitochondrial potential, higher = more signal.
A short description of assay [10]: resazurin metabolic signal in A549 cells – cell-based, resazurin fluorescence, 24 h, PK04 Diversity Set, profiling panel (AID 1171). Note: test concentration not given here. As to conditions: A549 viability, higher = more signal, called active from +8 up or from −8 down.
A short description of assay [11]: resazurin metabolic signal in HepG2 cells – cell-based, resazurin fluorescence, 24 h, PK04 Diversity Set, profiling panel (AID 1172). Note: test concentration not given here. As to conditions: HepG2 viability, higher = more signal.
Assay [12] can be described thus: budding yeast growth changes without added modifier – OD600, strain BY4716, 24 h, basal condition, primary screen (AID 1173). The following applies: S. cerevisiae BY4716 growth, OD600, 24 h; higher = more signal, called active from +8 up or from −8 down.
The nature of assay [13]: viability profiling in MM1S myeloma cells – cell-based, resazurin fluorescence, basal, 24 h, PK04 Diversity Set, profiling panel (AID 1174). Note: test concentration not given here. The following applies: higher = more signal, called active from +8 up or from −8 down.
Assay [14] addresses Dihydroorotate dehydrogenase (quinone), mitochondrial (Plasmodium falciparum (isolate 3D7)) (UniProt Q08210). The assay is described as follows: inhibition of P. falciparum DHODH – biochemical, C-terminal His tag, absorbance 600 nm, primary screen (AID 1175).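 Note: recombinant parasite enzyme with a five histidine tag at its C terminus; test concentration not given here.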 The following applies: PfDHODH enzyme, DCIP absorbance 600 nm; higher = more signal, called active from +8 up or from −8 down.

Assay [15] is described as follows: inhibition of PAO1 biofilm formation – strain PAO1, LB-PBS medium, absorbance 600 nm, primary screen (AID 1176). Note: test concentration not given here. As to conditions: P. aeruginosa PAO1 growth/biofilm, A600, 12 h; higher = more signal.
The nature of assay [16]: growth modulation of vineyard yeast isolate – strain RM11-1a, OD600, basal, 24 h, primary screen (AID 1177).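 Note: cultures grown under basal conditions with no added stressor; test concentration not given here.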 The following applies: S. cerevisiae RM11-1a growth, OD600, 24 h; higher = more signal, called active from +8 up or from −8 down.
The nature of assay [17]: growth of efflux-deficient E. coli DRC39 – strain DRC39, OD650, 24 h, E. coli filamentation inducers, primary screen (AID 1178).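 Note: growth measured as culture turbidity by optical density at 650 nm; test concentration not given here.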 The following applies: E. coli DRC39 acrAB, higher = more signal, called active from +8 up or from −8 down.
The nature of assay [18]: growth of efflux-deficient E. coli DRC39 – strain DRC39, OD650, 48 h, E. coli filamentation inducers, primary screen (AID 1179).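 Note: screen aims at cell division blockers that make cells filament.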 As to conditions: E. coli DRC39 delta-acrAB growth, higher = more signal, called active from +8 up or from −8 down.
A short description of assay [19]: viability profiling in RPMI8226 myeloma cells – cell-based, resazurin fluorescence, basal, 24 h, PK04 Diversity Set, profiling panel (AID 1180).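 Note: RPMI8826 multiple myeloma cell line at 5000 cells per well; test concentration not given here.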 As to conditions: higher = more signal.
For assay [20], the target named is E3 ubiquitin-protein ligase XIAP (Homo sapiens) (UniProt P98170). The assay is described as follows: small molecules binding XIAP protein – biophysical, small-molecule microarray, fluorescence 635 nm, primary screen (AID 1181).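 Note: score merges 667 nm emission and signal to noise over triplicate slides.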 As to conditions: higher = more signal.
Chain of E3 ubiquitin-protein ligase XIAP (Homo sapiens) (P98170 whole entry, looked up): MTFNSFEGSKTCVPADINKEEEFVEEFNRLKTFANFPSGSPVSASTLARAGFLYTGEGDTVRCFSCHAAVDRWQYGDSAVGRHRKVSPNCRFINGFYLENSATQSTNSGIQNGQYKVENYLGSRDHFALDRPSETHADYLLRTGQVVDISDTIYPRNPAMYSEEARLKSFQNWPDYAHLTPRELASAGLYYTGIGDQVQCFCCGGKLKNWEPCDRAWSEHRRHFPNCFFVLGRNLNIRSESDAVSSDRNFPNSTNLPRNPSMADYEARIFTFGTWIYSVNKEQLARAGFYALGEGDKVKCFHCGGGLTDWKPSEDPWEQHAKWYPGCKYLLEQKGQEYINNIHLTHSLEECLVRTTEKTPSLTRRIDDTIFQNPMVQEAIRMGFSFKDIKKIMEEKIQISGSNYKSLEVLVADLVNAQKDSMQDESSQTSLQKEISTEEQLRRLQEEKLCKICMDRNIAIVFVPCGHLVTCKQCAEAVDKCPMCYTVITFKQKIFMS

Chain of Dihydroorotate dehydrogenase (quinone), mitochondrial (Plasmodium falciparum (isolate 3D7)) (Q08210 whole entry, looked up): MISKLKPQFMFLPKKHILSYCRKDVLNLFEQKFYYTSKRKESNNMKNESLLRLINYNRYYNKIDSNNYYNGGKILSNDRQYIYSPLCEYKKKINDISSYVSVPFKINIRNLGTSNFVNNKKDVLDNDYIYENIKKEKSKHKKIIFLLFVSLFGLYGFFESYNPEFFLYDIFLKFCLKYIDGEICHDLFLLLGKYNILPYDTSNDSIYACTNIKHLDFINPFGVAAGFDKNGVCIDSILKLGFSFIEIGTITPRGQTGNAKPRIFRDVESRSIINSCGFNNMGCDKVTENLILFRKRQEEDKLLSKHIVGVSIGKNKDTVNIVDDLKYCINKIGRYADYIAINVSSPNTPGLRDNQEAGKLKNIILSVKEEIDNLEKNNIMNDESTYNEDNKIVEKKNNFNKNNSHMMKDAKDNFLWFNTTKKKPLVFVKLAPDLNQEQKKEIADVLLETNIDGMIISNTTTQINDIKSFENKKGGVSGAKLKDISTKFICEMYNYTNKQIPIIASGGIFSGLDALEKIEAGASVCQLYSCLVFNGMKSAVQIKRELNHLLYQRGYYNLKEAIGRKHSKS

`CC[C@@H]1C=C(C(=O)O)[C@H](c2ccc(Br)cc2)N1S(=O)(=O)c1ccc(C)cc1`: the z-score was -0.646 in assay [1]; -0.506 in [2]; -0.586 in assay [3]; -0.314 in assay [4]; -1.13 in assay [5]; -0.131 in assay [6]. For the same molecule, the z-score in assay [7] is -0.258 (inactive); in assay [8], -0.0108; in [9], -0.82; in [10] it was -0.472 (inactive); in assay [11], -0.386; in assay [12], -0.14 (inactive). In addition, the z-score in [13] was -0.459 (inactive); in [15] it was -0.116 (inactive); in assay [16] it was -0.716 (inactive); in [17] it was -0.593 (inactive); in [18], 0.295 (inactive); in assay [19] it was -1.51. The composite z-score in assay [14] is -0.412 (inactive); in assay [20], 0.157.
`CC(C)[Si]1(C(C)C)O[C@@H](c2ccccc2)c2cc(-c3ccc(-c4ccc(Cl)c(Cl)c4)o3)nc(-c3ccccc3)c21`: the z-score in assay [1] is 0.272; in [2], -0.277; in assay [3], 0.428; in assay [4], -2.62; in [5], -3.09; in [6] it was -1.87. The z-score in [7] is -1.06 (inactive); in [8] it was -0.395; in [9], -0.582; in [10] it was 0.613 (inactive); in assay [11], -0.0945; in [12], -1.38 (inactive). The z-score in assay [13] was -0.274 (inactive); in assay [15], 0.574 (inactive); in [16], -0.282 (inactive); in assay [17] it was -0.0522 (inactive); in assay [18], -0.221 (inactive); in assay [19], -0.406. Further, the composite z-score in assay [14] is 1.74 (inactive); in assay [20], -0.202.
As for `COC(=O)[C@@]1(Cc2ccc(OC)cc2)[C@H]2c3cc(C(=O)N4CCCC4)n(CCN4CNCC4=O)c3C[C@H]2CN1C(=O)c1ccccc1`, the z-score is -0.215 in assay [1]; 0.0334 in assay [2]; -0.137 in assay [3]; -0.105 in [4]; -2.17 in [5]; 0.696 in assay [6]. The z-score in assay [7] is -0.514 (inactive); in assay [8], -0.429; in assay [9], -0.162; in [10], -0.936 (inactive); in [11], -0.66; in [12] it was 0.818 (inactive). Also, the z-score in assay [13] was -0.359 (inactive); in assay [15], 1.68 (inactive); in assay [16], 1.22 (inactive); in assay [17], -0.146 (inactive); in assay [18], -0.199 (inactive); in assay [19], 0.0221. Also, the values for the composite z-score in assay [14] and in assay [20] were 0.0916 (inactive) and 0.778, respectively.
On to `COCCOC(=O)N1C(=O)[C@@]2(c3cc(C#Cc4ccc(OC)cc4)ccc31)[C@H](c1ccccc1OCCO)N1[C@H](c3ccccc3)[C@H](c3ccccc3)OC(=O)[C@H]1[C@@H]2C(=O)NC[C@H](O)c1ccccc1`, for which the z-score was -0.796 in assay [1]; 1.02 in assay [2]; -0.206 in assay [3]; -0.889 in assay [4]; -2.23 in assay [5]; 0.117 in assay [6]. For the same molecule, the z-score in assay [7] is 3.21 (inactive); in assay [8] it was -0.485; in [9] it was -1.26; in assay [10], -0.762 (inactive); in [11], 0.48; in assay [12], 2.55 (inactive). In addition, the z-score is -0.444 (inactive) in assay [13]; 3.27 (inactive) in assay [15]; 3.17 (inactive) in assay [16]; 0.418 (inactive) in assay [17]; 0.127 (inactive) in [18]; -0.82 in assay [19]. The composite z-score in assay [14] is -1.22 (inactive); in assay [20], -0.0421.
Consider `CCN(CC)c1ccc(N2CC=CC34O[C@@H]5C=CCCOC(=O)C5[C@H]3C(=O)N(CCCCCCO)[C@@H]4C2=O)cc1` (stereo not given in full), for which the z-score is 0.75 in assay [1]; 1.45 in [2]; 0.239 in [3]; 1.97 in assay [4]; 0.401 in assay [5]; 0.432 in [6]. Moreover, the z-score is -0.641 (inactive) in assay [7]; -0.197 in assay [8]; -0.585 in assay [9]; 1.02 (inactive) in assay [10]; 0.846 in [11]; -1.04 (inactive) in assay [12]. Also, the z-score in assay [13] was 1.55 (inactive); in assay [15] it was 0.786 (inactive); in assay [16] it was -1.31 (inactive); in assay [17] it was 1.07 (inactive); in [18], 0.534 (inactive); in assay [19], 1.04. Moreover, the composite z-score in assay [14] is -0.324 (inactive); in assay [20], 0.127.
In the case of `CO[C@H]1O[C@H](CO)[C@@H](OC(=O)Nc2ccccc2)[C@H](OC(=O)Nc2ccccc2)[C@@H]1OC(=O)Nc1ccccc1`, the z-score was -1.36 in assay [1]; 0.875 in [2]; -1.68 in assay [3]; -1.81 in [4]; -1.98 in [5]; -0.523 in assay [6]. Moreover, the z-score in assay [7] is 0.348 (inactive); in assay [8], -1.07; in assay [9], 0.0816; in assay [10] it was -2.01 (inactive); in [11], -0.72; in assay [12] it was 0.56 (inactive). Also, the z-score in [13] was -1.73 (inactive); in [15], -0.826 (inactive); in [16], 1.22 (inactive); in assay [17], 0.576 (inactive); in [18], 0.667 (inactive); in assay [19], -1.15. Also, the composite z-score in assay [14] was 0.202 (inactive); in assay [20], 0.178.
Consider `O=C1O[C@@H](c2ccccc2)[C@@H](c2ccccc2)N2[C@@H](c3ccccc3OCCO)[C@]3(C(=O)Nc4ccc(C#CC5=CCCCC5)cc43)[C@@H](C(=O)N3CCCCCCC3)[C@H]12`, for which the z-score in [1] was -1.66; in assay [2], 0.25; in assay [3], 0.297; in assay [4] it was -3.09; in [5] it was -2.79; in assay [6], 1.19. Also, the z-score in assay [7] was -1.85 (inactive); in assay [8], -0.715; in [9], -1.75; in assay [10], -0.312 (inactive); in [11], -0.868; in [12], 0.98 (inactive). Further, the z-score was -6.31 (inactive) in [13]; 1.63 (inactive) in assay [15]; 1.19 (inactive) in assay [16]; -0.994 (inactive) in [17]; -0.576 (inactive) in assay [18]; -4.11 in assay [19]. Further, the composite z-score in assay [14] was -0.35 (inactive); in assay [20], 1.56.
Regarding `CC(C)C(=C=CC[C@H](O)c1ccc(OCCO)cc1)CCO`, the z-score was 0.421 in assay [1]; 0.799 in assay [2]; 0.101 in assay [3]; -3.35 in assay [4]; -2.14 in [5]; -1.55 in [6]. The z-score in assay [7] was -0.722 (inactive); in assay [8], -0.881; in assay [9], -0.0147; in [10], 1.05 (inactive); in assay [11] it was 0.933; in assay [12], -1.87 (inactive). The z-score was -0.69 (inactive) in assay [13]; 0.825 (inactive) in assay [15]; -0.269 (inactive) in [16]; -0.732 (inactive) in assay [17]; -0.794 (inactive) in assay [18]; -0.0148 in [19]. The composite z-score is -0.324 (inactive) in [14] and 0.223 in assay [20].
Turning to `COCCCNC(=O)[C@]1(CCC(=O)OC(C)(C)C)N=C(c2ccc(OCCCO)cc2)O[C@@H]1c1ccccc1CN=[N+]=[N-]`, the z-score in [1] was -0.651; in assay [2], -0.579; in assay [3], -0.421; in assay [4], -0.658; in [5], 0.338; in assay [6], -0.255. The z-score in assay [7] was -0.2 (inactive); in [8] it was -0.315; in assay [9] it was -0.272; in [10], 0.743 (inactive); in assay [11], 0.49; in [12] it was -0.199 (inactive). Moreover, the z-score was -0.123 (inactive) in assay [13]; 1.56 (inactive) in assay [15]; -0.123 (inactive) in [16]; 0.323 (inactive) in assay [17]; -0.187 (inactive) in assay [18]; -0.0741 in assay [19]. Also, the composite z-score in assay [14] was 0.249 (inactive); in assay [20] it was 0.23.
